# Source: the supplement of paper PMC10646978
# ± gives the standard deviation.
# Tests used:
# Conditions in all cases: modulator concentration 10 µM
# [1] = test system: RAW-Dual (murine macrophage reporter line); test: NF-kB reporter (SEAP) activity fold change vs agonist alone; higher = enhanced NF-kB activity
# How it was run: (§1)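 Compound reached 10 μM final in each well by pin transfer, onto RAW-Dual murine macrophage reporter cells seeded at 50 000 per well in 384-well plates. After 1 hour at 37 °C, the cells were stimulated overnight with a PRR agonist. SEAP in the supernatant was read with QUANTI-Blue at 620 nm absorbance for NF-κB, and Lucia luciferase was read with QUANTI-Luc luminescence for IRF. Each signal was turned into fold change against the mean agonist-only control on the same plate, and two replicate plates were averaged with propagated errors.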
# [2] = test system: RAW-Dual (murine macrophage reporter line); test: IRF reporter (Lucia luciferase) activity fold change vs agonist alone; higher = enhanced IRF activity
# How it was run: as §1
# [3] = test system: RAW-Dual (murine macrophage reporter line); test: viability score (confluency relative to resting cells, overnight) (fraction); higher = more viable, active = viable (0.7 or more)
# How it was run: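 A compound met the cutoff when both of two confluency masks exceeded 70% of resting cells. Those masks were made with IncuCyte software from IncuCyte images of RAW-Dual macrophages treated overnight at 10 μM final. This is the basis of the viability score, which is confluency relative to resting cells.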
# [4] = agonist: CpG ODN 1826 0.5 ug/mL
Compound,"NF-kB reporter [1, 4]",NF-kB reporter ([1]; agonist: LPS 0.1 ug/mL),NF-kB reporter ([1]; agonist: MPLA […]),IRF reporter ([2]; agonist: 3'3'-cGAMP 10 ug/mL),IRF reporter ([2]; agonist: LPS 0.1 ug/mL),IRF reporter ([2]; agonist: MPLA […]),viability score [3]
COc1ccc(-c2cc3nc(C)cc(NCCN4CCOCC4)n3n2)cc1OC,1.11 ± 0.086,0.962 ± 0.076,0.976 ± 0.026,1.06 ± 0.13,0.998 ± 0.12,1.05 ± 0.22,0.997 (active)
COc1ccc(C=CC(=O)Nc2sc(C(=O)OC(C)C)c(C)c2C(N)=O)cc1,0.846 ± 0.076,0.798 ± 0.045,0.958 ± 0.086,0.949 ± 0.043,1.44 ± 0.092,1.57 ± 0.17,1 (active)
O=C(C=Cc1ccc(Cl)c(Cl)c1)c1ccc2ccccc2c1O,1.09 ± 0.1,1.06 ± 0.07,0.935 ± 0.085,0.96 ± 0.041,1.57 ± 0.23,1.25 ± 0.077,1.01 (active)
O=C(O)c1ccc(NC(=O)c2cccc(F)c2)cc1,1.09 ± 0.091,1.01 ± 0.1,0.962 ± 0.061,0.963 ± 0.035,1.08 ± 0.056,0.994 ± 0.18,0.998 (active)
CC(CN1c2ccccc2Sc2cccnc21)N(C)C.Cl (configuration not stated),0.968 ± 0.075,0.926 ± 0.11,1.07 ± 0.042,1.03 ± 0.099,0.935 ± 0.14,0.921 ± 0.16,1 (active)
O=C(O)CC(C(=O)O)N1C(=O)C(=C2C(=O)Nc3ccc(Br)cc32)SC1=S (configuration not stated),0.775 ± 0.28,1.05 ± 0.11,0.837 ± 0.069,0.894 ± 0.036,1.24 ± 0.15,1.59 ± 0.4,0.995 (active)
O=C(CC1Sc2ccccc2NC1=O)Nc1ccccc1 (configuration not stated),0.945 ± 0.084,0.877 ± 0.071,1.03 ± 0.18,0.754 ± 0.11,1.32 ± 0.29,1.41 ± 0.38,1.02 (active)
COc1ccc(NC(=O)c2cn(-c3cc(N4CCCCC4)ncn3)cn2)cc1F,1.31 ± 0.074,1.13 ± 0.086,1.22 ± 0.035,1.52 ± 0.45,1.01 ± 0.1,1.23 ± 0.3,0.97 (active)
CCCCN(CCCC)CC(=O)Nc1c2c(nc3ccccc13)CCC2.O=C(O)C(=O)O,0.63 ± 0.035,1.1 ± 0.067,1.15 ± 0.068,1.38 ± 0.053,1.98 ± 0.13,0.98 ± 0.15,0.308 (inactive)
CC(C)(O)C#Cc1ccccn1,0.931 ± 0.052,0.93 ± 0.14,0.909 ± 0.072,0.916 ± 0.05,1.11 ± 0.096,1.08 ± 0.29,1.01 (active)
O=C(O)CCC(=O)Nc1ccc(Br)cn1,1.17 ± 0.098,1.02 ± 0.066,1.02 ± 0.04,1.02 ± 0.19,1.12 ± 0.14,0.938 ± 0.27,0.997 (active)
Cc1c(N=Cc2cc([N+](=O)[O-])ccc2O)c(=O)n(-c2ccccc2)n1C,0.911 ± 0.055,0.995 ± 0.061,0.907 ± 0.089,0.917 ± 0.03,1.34 ± 0.15,1.18 ± 0.2,0.999 (active)
COc1ccc(N2CC(NC(=O)Nc3cccc(Cl)c3C)CC2=O)cc1OC (configuration not stated),0.89 ± 0.064,1 ± 0.085,1.01 ± 0.061,0.977 ± 0.074,1.1 ± 0.21,1.15 ± 0.45,0.973 (active)
COc1ccc(NC(=O)c2nn(-c3ccc(F)cc3)cc2OC)cc1OC,1.07 ± 0.12,1.14 ± 0.094,0.889 ± 0.04,0.976 ± 0.07,1.23 ± 0.12,1.13 ± 0.24,0.976 (active)
O=C(Nc1ccc(F)c(F)c1)c1ccnc(OCC2CCOCC2)c1,1.15 ± 0.07,0.969 ± 0.084,0.908 ± 0.046,0.856 ± 0.051,1.16 ± 0.14,1.26 ± 0.36,0.995 (active)
COc1ccc(OS(=O)(=O)c2ccc3cc(OC)ccc3c2)cc1,0.982 ± 0.088,1.14 ± 0.089,1.06 ± 0.068,1 ± 0.035,1.43 ± 0.1,1.03 ± 0.15,1 (active)
O=C(N/N=C/c1ccc([N+](=O)[O-])o1)c1ccc(O)cc1,1.54 ± 0.21,2.63 ± 0.4,2.97 ± 0.26,1.01 ± 0.051,1.88 ± 0.34,1.43 ± 0.12,0.968 (active)
CCOC(=O)C(C)N(c1ccc(OC)cc1)S(C)(=O)=O (configuration not stated),0.99 ± 0.056,0.985 ± 0.071,0.905 ± 0.053,1.07 ± 0.053,1.22 ± 0.083,1.12 ± 0.27,0.977 (active)
Cc1ccccc1N(CC(=O)NCCSc1ccc(Cl)cc1)S(=O)(=O)c1ccccc1,0.66 ± 0.079,1.01 ± 0.056,0.851 ± 0.056,0.64 ± 0.034,1.4 ± 0.11,1.1 ± 0.13,1 (active)
COCCOC(=O)C1=C(C)NC(C)=C(C(=O)OC/C=C/c2ccccc2)C1c1cccc([N+](=O)[O-])c1 (configuration not stated),0.743 ± 0.078,0.787 ± 0.037,0.938 ± 0.09,1 ± 0.057,1.18 ± 0.088,1.17 ± 0.1,1.01 (active)
Cc1c(NC(=S)NC(=O)c2ccccc2[N+](=O)[O-])cccc1-c1nc2ccccc2s1,1.09 ± 0.087,1.07 ± 0.073,0.933 ± 0.064,0.88 ± 0.021,1.47 ± 0.2,1.07 ± 0.2,1.02 (active)
COC(=O)c1ccc(C=NN=C2C(=O)Nc3ccccc32)cc1,0.968 ± 0.069,1.05 ± 0.09,0.995 ± 0.028,0.527 ± 0.028,1.09 ± 0.053,1.13 ± 0.11,0.998 (active)
Br.COc1ccc(C2=NN(c3nc(-c4ccc(OC)c(F)c4)cs3)C(c3ccc(OC)cc3)C2)cc1 (configuration not stated),0.964 ± 0.068,0.997 ± 0.11,0.914 ± 0.1,0.805 ± 0.071,1.22 ± 0.08,1.05 ± 0.39,1.01 (active)
C#CCN[C@@H]1CCc2ccccc21 [Prestw-1734],1.05 ± 0.06,0.933 ± 0.11,0.978 ± 0.026,0.977 ± 0.037,0.957 ± 0.054,0.973 ± 0.1,0.996 (active)
CCS(=O)(=O)O.COC(=O)c1ccc2c(c1)NC(=O)/C2=C(\Nc1ccc(N(C)C(=O)CN2CCN(C)CC2)cc1)c1ccccc1,0.115 ± 0.027,0.886 ± 0.044,2.23 ± 0.18,0.036 ± 0.002,0.177 ± 0.025,0.241 ± 0.028,0.839 (active)
CC(=O)N1CCN(c2ccc(OCC3COC(Cn4ccnc4)(c4ccc(Cl)cc4Cl)O3)cc2)CC1 (configuration not stated),0.669 ± 0.058,1.1 ± 0.085,1.08 ± 0.023,1.07 ± 0.059,1.14 ± 0.12,1.18 ± 0.11,0.92 (active)
